Experimental data as given in PubChem BioAssay (NCI).
The panel holds about 83,000 compounds, 20% with a hit somewhere; the sample as a whole holds those more often.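 How to read the values: 0–100, growth inhibition (40 = 60% inhibited); 0, no net growth; -100 to 0, cell death (-40 = 40% of starting cells died; -100 = all dead).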 Unmarked numbers belong to inactive results.

Each compound was assayed on SNB-19 CNS (assay: NCI-60 one-dose screen, 48 h (100 = growth as untreated, 0 = no growth, -100 = all killed)). Conditions: 10 µM unless noted.
Protocol: Growth inhibition of the SNB-19 human tumor cell line is measured as a screen for anti-cancer activity. Cells are grown in 96 well plates and exposed to the test compound for 48 hours. Compounds are tested at a single concentration, which is 10^-5 M for most compounds. The reported endpoint is percent growth (GI% or GIPRCNT), where numbers from 0 - 100% represent growth inhibition, and numbers from -100% - 0 represent cell death. For example, a value of 40 represents 60% growth inhibition. A value of 0 means no net growth occurred over the course of the experiment. A value of -40 indicates 40% of cells at the beginning of the experiment died by the end of the experiment. A value of -100 means all cells are dead at the end of the experiment.
NCI-60 Human Tumor Cell Lines Screen was performed using the standard one-dose NCI protocol, which is described in more detail at https://dtp.cancer.gov/discovery_development/nci-60/default.htm.
Compounds with GIPRCNT values below 10 were considered active. Activity score was based on GIPRCNT using the following formula: […]
Score is 0 for GIPRCNT values of 100 or above, 50 for GIPRCNT values of 0, and 100 for GIPRCNT values of -100.

Structure (SMILES) | growth [%]
COc1cc2cc(Oc3ccc(NC(=O)Nc4cc(C(F)(F)F)cc(C(F)(F)F)c4)cc3)c(C)nc2cc1OCCN1CCOCC1 | 23.8
Cc1c(C(=O)NCCCc2ccccc2)sc2ncc(-c3ccc(Br)cc3)n12 | 101
CC1(C)C2CC1C1(/C=N\Nc3ccccc3)C(C2)C(C#N)(C#N)C1(C#N)C#N (stereo not given) | 96.2
CCCCCCCCCCCCCCCCCCOc1ccccc1CC(=O)OCC[N+](CC)(CC)CC | 11.4
Cc1ccc(/C=C2\Oc3ccc(O)c(O)c3C2=O)cc1 | 37.9
CCCCC[C@H](O)C/C=C1/C(=O)C=C[C@@H]1C/C=C\CCCC(=O)OC | 60.4
O=C(Nc1ccc(F)cc1F)c1cc(F)ccc1O | 10.7
Cc1cccc(NC2=C(Cl)C(=O)c3nc(C)ccc3C2=O)c1 | 23.7
CCOC(=O)c1cnn2c3ccccc3n(S(=O)(=O)c3ccc(OC)cc3)c12 | 27.5
COc1cc(C(=O)c2cc(C)c3[nH]c4ccc(C)cc4c3c2C)cc(OC)c1OC | 52.2
COc1ccc(C2C(N)=NNC2c2cccc(O)c2)cc1 (stereo not given) | 81.3
O=C1CN(CCN2CC(=O)N(Cc3ccccc3)C(=O)C2)CC(=O)N1Cc1ccccc1 | 107
O=C(/C=C/c1sc(Cl)nc1Cl)c1ccccc1 | 96
COc1ccc2c(c1)C(C)Cc1c(ncnc1-n1c(C)nc3ccccc31)N2C (stereo not given) | 32.3
COc1ccc2[nH]c(-c3ccccc3)c(/C=C(\C#N)S(=O)(=O)c3ccccc3)c2c1 | 63.2
CCc1ccc(Oc2c(-c3ccc(OCCc4cccc(C(F)(F)F)c4)cc3O)n[nH]c2C(F)(F)F)cc1 | 39.8
C=C(C)[C@@H]1CC[C@]2(N=C=O)CC[C@]3(C)[C@H](CC[C@@H]4[C@@]5(C)Cc6c([nH]c7ccccc67)C(C)(C)[C@@H]5CC[C@]43C)[C@@H]12 | 91.4
Cc1nn(-c2ccccc2)c2c1N=c1s/c(=C\c3ccc(C(F)(F)F)cc3)c(=O)n1CN2 | 84.4
COc1ccc(-c2c(C(=O)NS(C)(=O)=O)n(Cc3cccc(C(F)(F)F)c3)c3ccccc23)cc1 | 93.2
O=c1c2cccc(Cl)c2sc2c(NCCCNCCO)nc3ccccc3c12 | 45.7

Structure (SMILES) | growth [%]
Cc1ccc2sc3c(NCCN)nc4ccccc4c3c(=O)c2c1 | 81
Clc1ccc(C(/C=C/c2sc(Cl)nc2Cl)=N/Nc2cc(Cl)cc(Cl)c2)cc1 | 96.4
C#C[C@]1(O)CC[C@H]2[C@@H]3CC=C4c5sc(Nc6ccccc6)nc5CC[C@]4(C)[C@H]3CC[C@@]21C | 49.4
NS(=O)(=O)c1ccc(-n2nc(-c3ccc(Cl)cc3)c3ccccc3c2=O)cc1 | 85.6
CCCCCCCNC(=O)CCCNc1ncnc2c1ncn2-c1cccc(C(C)O)c1 (stereo not given) | 96.3
Cn1cc(C(=O)c2nc(-c3cn(C)c4ccc(F)cc34)no2)c2cc(F)ccc21 | 104
C=C1C(=O)O[C@H]2[C@H]1CC/C(COC(=O)CCSSCCC(=O)OC/C1=C/CC[C@@]3(C)O[C@H]3[C@H]3OC(=O)C(=C)[C@@H]3CC1)=C\CC[C@@]1(C)O[C@@H]21 | 39.2
CCOC(=O)c1cn2ncnc(Oc3ccc(NC(=O)NCCN(C)C)c(Cl)c3)c2c1C | 82.8
O=[N+]([O-])c1ccc(Oc2nc(Nc3ccc(O[C@H]4CO[C@H]5[C@@H]4OC[C@@H]5O)c(Cl)c3)ncc2F)c(Cl)c1 | 56.6
O=C(N=c1oc2ccccc2cc1-c1cc2ccccc2[nH]1)Nc1ccc(Cl)cc1 | 97.3
CN(C)CCN1CCN(c2ncccc2C2Nc3ccccc3-n3cccc32)CC1 (stereo not given) | 106
CCCCC[C@H](O)C/C=C1/C(=O)C=C[C@@H]1C/C=C\CCCC(=O)O | 83.4
COC(=O)Nc1ccc(-c2nc(-c3cccc(OC)c3)c(-c3ccnc(Br)c3)[nH]2)cc1 | 61.6
O=C(S)CNC(=O)c1ccccc1 | 94.9
COc1cccc2c(=O)c3c(sc12)c(N1CCNCC1)nc1ccccc13 | 80
COc1ccc(NC2=C(Br)C(=O)C(C)=C(C)C2=O)cc1 | 85.2
COc1cc(C(=O)c2cnc(-c3c[nH]c4cccc(C)c34)[nH]2)cc(OC)c1OC | 37.9
Nc1cc2c(cc1Br)-c1cc(Cl)ccc1C2=O | 104
Cc1ccc(/C=N\NC(=O)c2[nH]c3ccc(F)cc3c2-c2ccccc2)cc1 | 45.9
CC(=O)CC(c1cccs1)c1c(-c2ccccc2)[nH]c2ccccc12 (stereo not given) | 96
